Screens (PubChem BioAssay)
Sampled rows, rich in hits. Any-hit rate of the full collection: about 1.3%.
E coli Lon inh = inhibitors of E. coli Lon protease; P0A9M0; purified E. coli Lon protease, fluorescence polarization; inhibition, % at 7.94 µM; hit rate 0.42% among 360,000; AID 602123; in the data active = inhibition above about 13%, passing the limit was not always enough
Bcl-xL primary = blocks human Bcl-xL binding to Bim BH3 peptide; GST-Bcl-xL / FITC-Bim BH3 peptide fluorescence polarization; inhibition, % at 10.9 µM; AID 2129; Q07817; hit rate 0.7% among 320,000;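 active = inhibition above the mean of all tested compounds plus 3 SD, cutoff set per campaign, cut at about 30% in these data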;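 also: inhibitors lower millipolarization by displacing the labeled peptide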
MEX-5 binding = C. elegans MEX-5 TCR-2 RNA binding activity. MEX-5/FITC-TCR2 RNA binding, fluorescence polarization; active compounds read low. hit rate 0.38% among 300,000. AID 1832. activity score (negative = inhibition of binding), % at 10 µM;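 active = inhibition past about -25% in most replicates, and total fluorescence under double the plate's negative control median, limit read from the data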
GLD-1 TGE inh = GLD-1-TGE RNA interaction inhibition (C. elegans) | inhibition, % at 5.96 µM | Q17339 | AID 2280 | hit rate 0.44% among 320,000 | purified GLD-1 + fluorescein TGE RNA, fluorescence polarization;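 active = percent inhibition above a per-plate cutoff, the plate mean of test compounds plus 3 SD, cut at about 30% in these data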
eLon confirm = confirmation of E. coli Lon protease inhibitors | shares compounds with E coli Lon inh | purified E. coli Lon, fluorescence polarization | inhibition, % at 7.94 µM | hit rate 31% among 1,400 | AID 602230; in the data active = inhibition above about 16%
Hits are given with their value; n = inactive; x = no result shown.

SMILES | E coli Lon inh | Bcl-xL primary | MEX-5 binding | GLD-1 TGE inh | eLon confirm
COc1cccc(C)c1NC1=NCCO1 | n | x | x | x | x
COc1ccc(C(c2nnnn2C2CCCC2)N2CCC3(CC2)C(=O)NCN3c2ccccc2)cc1 (stereo unspecified) | n | x | x | x | x
COc1ccc2c(c1)NP(=S)(c1ccccc1)N2C (stereo unspecified) | 53.0 | x | x | x | n
CNc1ccc2nc3ccccc3[n+](C)c2c1 | 94.8 | 147.4 | -41.8 | n | 106.4
CSCCC(c1nnnn1-c1c(C)cccc1C)N1CCC2(CC1)C(=O)NCN2c1ccccc1 (stereo unspecified) | n | x | x | x | x
